From PubChem BioAssay (NCATS)
Records with an inconclusive call do not appear. Active and inactive are the calls of the source. The call rests on the fitted dose curve; in most records, active means well fitted curve in the direction sought with a large enough effect; inconclusive means small, poorly fitted or top-dose-only effect, or another doubt; inactive means no such curve, though single readings can be large; an effect the other way counts as inactive or inconclusive.

Legend:
[1] = test system: CRL-7250; test: Cytotoxic Profiling of Annotated Libraries Using Quantitative High-Throughput Screening (AID 1296008); settings: Five cell lines viability, CellTiter-Glo ATP luminescence, 48-72 h; max response: hits give low values; further: nearly all actives have a fitted effect of over 60% in size; on max response: on the % scale 0 is the no-effect control and ±100 the full control effect
Procedure, shortened: (§1)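 Cytotoxicity was measured as CellTiter-Glo ATP luminescence, read after 10 min at room temperature. Compound treatment of the cells lasted 48 or 72 hr at 37 degrees Celsius in a qHTS format.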

[2] = test system: HaCat; test: as above; settings: Five cell lines viability, CellTiter-Glo ATP luminescence, 48-72 h; max response: hits give low values
Procedure, shortened: as §1

[3] = test system: KB-3-1; test: as above; settings: Five cell lines viability, CellTiter-Glo ATP luminescence, 48-72 h; max response: hits give low values
Procedure, shortened: as §1

[4] = test system: NIH3T3; test: as above; settings: Five cell lines viability, CellTiter-Glo ATP luminescence, 48-72 h; max response: hits give low values
Procedure, shortened: as §1

[5] = test system: HACAT; test: qHTS assay to identify novel small-molecules to repurpose for Merkel cell carcinoma treatment (AID 1296009); settings: MCC and control cell lines, CellTiter-Glo viability, 72 h; at 44.8 µM (top of the series) unless noted; further: nearly all actives have a fitted effect of over 60% in size
Procedure, shortened: (§2)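 Cell viability measured by CellTiter-Glo following 72 hr compound treatment at 37 degree celsius, with NPC and MIPE libraries tested in 8- and 11-point concentration series.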

[6] = test system: NIH3T3; test: as above; settings: MCC and control cell lines, CellTiter-Glo viability, 72 h; series mostly up to 44.8 µM
Procedure, shortened: as §2

[7] = test system: C33A; test: Primary qHTS to identify gynecologic anti-cancer compounds using libraries of approved drugs and bioactive compounds (AID 1345084); settings: Gynecologic cancer cell panel viability, ATPlite luminescence, 48 h; series mostly up to 57.5 µM; further: on the % scale 0 is the no-effect control and ±100 the full control effect; nearly all actives have a fitted effect of over 55% in size
Procedure, shortened: (§3)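 48 h compound exposure at 37 C, 5% CO2; five-point qHTS. ATPlite luminescence readout of cell ATP.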

[8] = test system: CAOV3; test: as above; settings: Gynecologic cancer cell panel viability, ATPlite luminescence, 48 h; series mostly up to 57.5 µM
Procedure, shortened: as §3

[9] = test system: CASKI; test: as above; settings: Gynecologic cancer cell panel viability, ATPlite luminescence, 48 h; series mostly up to 57.5 µM
Procedure, shortened: as §3

[10] = test system: Es-2; test: as above; settings: Gynecologic cancer cell panel viability, ATPlite luminescence, 48 h; series mostly up to 57.5 µM
Procedure, shortened: as §3

[11] = test system: HeLa; test: as above; settings: Gynecologic cancer cell panel viability, ATPlite luminescence, 48 h; series mostly up to 57.5 µM
Procedure, shortened: as §3

[12] = test system: Hek293T; test: as above; settings: Gynecologic cancer cell panel viability, ATPlite luminescence, 48 h, control line for the selectivity index; series mostly up to 57.5 µM
Procedure, shortened: as §3

[13] = test system: JEG-3; test: as above; settings: Gynecologic cancer cell panel viability, ATPlite luminescence, 48 h; series mostly up to 57.5 µM
Procedure, shortened: as §3

[14] = test system: OV90; test: as above; settings: Gynecologic cancer cell panel viability, ATPlite luminescence, 48 h; series mostly up to 57.5 µM
Procedure, shortened: as §3

[15] = test system: PA-1; test: as above; settings: Gynecologic cancer cell panel viability, ATPlite luminescence, 48 h; series mostly up to 57.5 µM
Procedure, shortened: as §3

[16] = test system: SKOV3; test: as above; settings: Gynecologic cancer cell panel viability, ATPlite luminescence, 48 h; series mostly up to 57.5 µM
Procedure, shortened: as §3

N[C@@H]1c2cccnc2[C@H](OC(=O)N2CCC(n3c(=O)[nH]c4ncccc43)CC2)CC[C@H]1c1cccc(F)c1F
inactive: max response [1] -0.901% | outcome [2] | max response [3] 4.19% | outcome [4] | outcome [5] | Potency [6] | Potency [7] | Potency [8] | Potency [9] | Potency [10] | Potency [11] | Potency [12] | Potency [13] | Potency [14] | Potency [15] | Potency [16]

C1=Cc2ccccc2C(=C2CCN(CCCCc3nn[nH]n3)CC2)c2ccccc21
inactive: outcome [1] | outcome [2] | max response [3] -8.87% | outcome [4] | outcome [5] | Potency [6] | Potency [7] | Potency [8] | Potency [9] | Potency [10] | Potency [11] | Potency [12] | Potency [13] | Potency [14] | Potency [15] | Potency [16]

C=C(C(=O)OC)[C@@H]1CC=C2C=CC(=O)[C@H](C)[C@@]2(C)C1
inactive: max response [1] 4.23% | outcome [2] | max response [3] -5.91% | outcome [4] | outcome [5] | Potency [6] | Potency [7] | Potency [8] | Potency [9] | Potency [10] | Potency [11] | Potency [12] | Potency [13] | Potency [14] | Potency [15] | Potency [16]

CC#CCn1c(N2CCCC(N)C2)nc2c1c(=O)n(Cc1nc(C)c3ccccc3n1)c(=O)n2C (stereo unspecified)
inactive: max response [1] 0.556% | outcome [2] | outcome [3] | outcome [4] | outcome [5] | Potency [6] | Potency [7] | Potency [8] | Potency [9] | Potency [10] | Potency [11] | Potency [12] | Potency [13] | Potency [14] | Potency [15] | Potency [16]

CNC(C)C(=O)NC(C(=O)N1CCCC1C(=O)Nc1snnc1-c1ccccc1)C1CCCCC1 (stereo unspecified)
inactive: max response [1] 0.759% | outcome [2] | max response [3] 3.39% | outcome [4] | outcome [5] | Potency [6] | Potency [7] | Potency [8] | Potency [9] | Potency [10] | Potency [11] | Potency [12] | Potency [13] | Potency [14] | Potency [15]

C=C1CCCC2(C)CCC(C(C)(C)OC3OC(C)C(O)C(O)C3OC(=O)/C(C)=C\C)CC12 (stereo unspecified)
inactive: max response [1] 3.11% | outcome [2] | max response [3] -8.14% | outcome [4] | outcome [5] inactive [at 17.4 µM] | Potency [6] | Potency [7] | Potency [8] | Potency [9] | Potency [10] | Potency [11] | Potency [12] | Potency [13] | Potency [14] | Potency [15] | Potency [16]

Fc1ccc2c(CCNCc3cccc(OCC(F)(F)C(F)F)c3)c[nH]c2c1
inactive: max response [1] 4.88% | outcome [2] | max response [3] 7.73% | outcome [4] | outcome [5] | Potency [6] | Potency [7] | Potency [8] | Potency [9] | Potency [10] | Potency [11] | Potency [12] | Potency [13] | Potency [14] | Potency [15] | Potency [16]

Cc1cc(C)c(S(=O)(=O)n2cc(C)cc2C)c(C)c1
inactive: max response [1] -3.09% | outcome [2] | max response [3] 2.85% | outcome [4] | outcome [5] | Potency [6] | Potency [7] | Potency [8] | Potency [9] | Potency [10] | Potency [11] | Potency [12] | Potency [13] | Potency [14] | Potency [15] | Potency [16]

CN1CCN(C2=Nc3ccccc3Nc3ccc(OS(=O)(=O)C(F)(F)F)cc32)CC1
inactive: outcome [1] | outcome [2] | max response [3] -4.68% | outcome [4] | outcome [5] | Potency [6] | Potency [7] | Potency [8] | Potency [9] | Potency [10] | Potency [11] | Potency [12] | Potency [13] | Potency [14] | Potency [15] | Potency [16]

C=C1CC[C@@H]2[C@](C)(CO)[C@H](O)CC[C@@]2(C)[C@@H]1CC(O)C1=CCOC1=O (stereo partly specified)
inactive: max response [1] -6.08% | outcome [2] | outcome [3] | outcome [4] | outcome [5] | Potency [6] | Potency [7] | Potency [8] | Potency [9] | Potency [10] | Potency [11] | Potency [12] | Potency [13] | Potency [14] | Potency [15]

CC1=CC2/C=C(\C)CCC(O)C/C=C/C(=O)OC23C(=O)NC(CC(C)C)C3C1C (stereo unspecified)
inactive: max response [1] -1.17% | outcome [2] | outcome [3] | outcome [4] | outcome [5] inactive [at 17.4 µM] | Potency [6] | Potency [7] | Potency [8] | Potency [9] | Potency [10] | Potency [11] | Potency [12] | Potency [13] | Potency [14] | Potency [15] | Potency [16]

CCCN1CCC=C(c2cc(-c3ccc(C)cc3)no2)C1
inactive: outcome [1] | outcome [2] | max response [3] 9.64% | outcome [4] | outcome [5] | Potency [6] | Potency [7] | Potency [8] | Potency [9] | Potency [10] | Potency [11] | Potency [12] | Potency [13] | Potency [14] | Potency [15] | Potency [16]

O=C([C@@H](Cc1cccc(C(F)(F)F)c1)NS(=O)(=O)c1cc(F)c2c(c1)CCNC2)N1CCCC1
inactive: outcome [1] | outcome [2] | outcome [3] | outcome [4] | outcome [5] | Potency [6] | Potency [7] | Potency [8] | Potency [9] | Potency [10] | Potency [11] | Potency [12] | Potency [13] | Potency [14] | Potency [15] | Potency [16]
